# High-throughput results as filed in PubChem.
# Most compounds without a hit are left out; they make up all but 1.3% or so of the library.
# Smad3 FoxH1 inh – blocks human Smad3 binding to FoxH1 peptide; P84022; TR-FRET Smad3/Dy647-FoxH1 peptide binding, europium anti-His; inhibition, % at 25 µM; 88,000 tested, 0.29% active; AID 630;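 active = compounds that reduce the energy-transfer binding signal between the protein and its labelled peptide by more than half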;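 note: 0% = Smad3 plus labelled peptide maximal FRET and 100% = peptide-only background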
# Target sequence (P84022 whole entry, looked up): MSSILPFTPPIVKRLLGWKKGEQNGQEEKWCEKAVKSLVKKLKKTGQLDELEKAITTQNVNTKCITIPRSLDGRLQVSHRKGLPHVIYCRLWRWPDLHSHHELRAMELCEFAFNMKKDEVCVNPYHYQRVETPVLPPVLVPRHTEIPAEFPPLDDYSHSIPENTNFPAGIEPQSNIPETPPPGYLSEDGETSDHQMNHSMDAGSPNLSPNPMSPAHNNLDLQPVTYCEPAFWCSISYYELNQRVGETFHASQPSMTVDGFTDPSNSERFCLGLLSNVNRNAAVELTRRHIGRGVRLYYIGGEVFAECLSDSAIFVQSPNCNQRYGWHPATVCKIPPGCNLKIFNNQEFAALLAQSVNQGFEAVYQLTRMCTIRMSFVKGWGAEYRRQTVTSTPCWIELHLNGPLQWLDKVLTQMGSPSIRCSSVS
# GALR2 blocker – GALR2 (human) receptor antagonism | GALR2-expressing cells, antagonist mode | inhibition, % at 4 µM | O43603 | 140,000 tested, 0.39% active;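 note: cells stimulated with galanin 1-16 at roughly its EC80; 0% = agonist challenge control and 100% = basal control without agonist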
# S1P2 ag – S1P2 (human) receptor agonism | O95136 | S1P2-expressing cell line, agonist reporter read-out | activation, % at 4.5 µM | 97,000 tested, 0.46% active | AID 729; in the data active = activation above about 16%;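 note: 0% = vehicle low control and 100% = maximal reference agonist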
# S1P2 antag – blocks the human S1P2 receptor | cell-based S1P2 antagonist assay, inhibition at 5 uM | inhibition, % at 5 µM | 97,000 tested, 0.21% active | AID 736; in the data active = inhibition above about 45%;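 note: CRE beta-lactamase reporter cells expressing human S1P2 stimulated with S1P; 0% = agonist at EC80 alone and 100% = agonist plus reference antagonist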
# Calb biofilm kill – kills Candida albicans biofilms | C. albicans biofilm + clotrimazole, Alamar Blue | inhibition, % at 6 µM | 85,000 tested, 0.14% active | AID 834;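 active = inhibition above 20%; inactive = inhibition below 20%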;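 note: preformed 24 hr biofilms exposed to compound for 48 hr; 0% = biofilm without compound and 100% = blank killed by clotrimazole plus chlorhexidine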
# GALR2 agonist – GALR2 (human) receptor agonism. GALR2-expressing cells, agonist activation read-out. 140,000 tested, 0.48% active. activation, % (test concentration not listed). O43603. AID 803; in the data active = activation above about 5%, passing the limit was not always enough;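 note: 0% = vehicle buffer wells and 100% = reference agonist at full effect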
# GALR2 ant conf – confirmation of human galanin receptor 2 (GALR2) antagonists. shares compounds with GALR2 blocker. GALR2-expressing cells, antagonist mode, inhibition. inhibition, % at 4 µM. 480 tested, 60% active;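 note: cells stimulated with galanin at about its EC80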
# BLA inh counter – inhibits beta-lactamase reporter in GALR2 antagonist counterscreen; 480 tested, 36% active; shares compounds with GALR2 blocker; CHO NFAT-BLA reporter, beta-lactamase FRET, thapsigargin-stimulated; inhibition, % at 4.2 µM;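 active = inhibition above the mean inhibition across tested compounds plus 3 SD, cut at about 27% in these data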;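 note: 0% = 500 nM thapsigargin stimulated wells and 100% = unstimulated BSA only wells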
# * = called active by the depositor; . = no result given. Cut-off read from the data, not from the text of the source, unless noted: active = inhibition above about 27%; inactive = the rest.
SMILES,Smad3 FoxH1 inh,GALR2 blocker,S1P2 ag,S1P2 antag,Calb biofilm kill,GALR2 agonist,GALR2 ant conf,BLA inh counter
CN(C(=S)NC1CCCCC1)C1(c2ccccc2Cl)CCCCC1=O (configuration not stated),.,27*,.,.,.,0,34*,8
CCOC(=O)C1=C(C)NC(=O)C(C#N)C1c1ccncc1 (configuration not stated),-16,2,-5,17,5,-1,.,.
CCOC(=O)CCc1nc2ccccc2[nH]c1=O,-5,-8,-4,-19,-1,-2,.,.
Cc1ccccc1Oc1cc(-n2ncc(Cl)c(Cl)c2=O)ncn1,.,82*,.,.,.,-2,97*,103*
Nc1ccc2c(c1)C/C(=C/c1ccco1)C2=O,.,29*,.,.,.,-2,33*,36*
CC(=O)c1c(C)[nH]c(C(=O)COc2cc(C)ccc2C(C)C)c1C,-10,33*,-1,66*,-2,-2,50*,18
COc1ccc(CN2C(=O)CN=C2Nc2cc(C)ccc2C)cc1,-2,-11,-1,-28,7,-1,.,.
CCc1c(C)nc2ncnn2c1NCCc1ccc(OC)cc1,0,32*,-10,27,9,-2,35*,10
CC(C)(C)C1=C(C#N)C(c2ccncc2)C(C#N)=C(N)O1 (configuration not stated),.,32*,.,.,.,1,14,4
Cc1onc(-c2ccccc2)c1C(=O)Nc1nc2c(s1)CCCC2,-20,27*,-2,-9,-2,-1,8,4
N#CC1=C(N)N(c2ccccc2Sc2ccccc2)C(=O)C1,6,7,.,.,5,-1,.,.
Cc1nc2nc(-c3cccs3)cn2nc1C,19,28*,-13,39,4,-1,31*,35*
COc1cccc(NC(=S)NC2CC(C)(C)NC(C)(C)C2)c1,.,11,.,.,.,-1,.,.
CC(=O)Nc1ccc2c(c1)c1ccccc1n2C(C)=O,.,-2,.,.,.,1,.,.
COc1ccc(-c2cnc3c(c2)CCC3(C#N)C#N)cc1,.,31*,.,.,.,1,17,19
c1ccc2c(c1)[nH]c1c(NCC3CCCO3)ncnc12 (configuration not stated),9,28*,-11,10,-5,0,27*,5
COC(=O)CC[C@@H](C)[C@H]1CC[C@H]2[C@@H]3CC[C@H]4C[C@@H]5CC[C@@]4(C)[C@]3(O5)[C@H](Br)[C@@H](Br)[C@]12C,-10,.,.,.,.,.,.,.
CCOC(=O)CCS(=O)(=O)c1nc(-c2ccccc2)cc(C(F)(F)F)n1,2,19,0,-11,-1,3,.,.
COc1cc(OC)nc(-n2ncc(Br)c(Br)c2=O)n1,.,103*,.,.,.,-2,103*,105*
CCCCCCCCCCn1c2c(c(=N)c3c1CCC3)CCC2,-2,36*,-5,87*,1,-4,30*,57*
CCn1nc(NC(=O)c2ccccn2)c2cc3cc(C)ccc3nc21,-5,12,14,-35,8,8,.,.
Cc1ccc(NC(=S)N2CCN(C3CCCCC3)CC2)cc1,.,-12,-4,15,.,-3,.,.
COc1ccc(OCCNc2cc(Cl)ccc2[N+](=O)[O-])cc1,.,71*,1,-1,.,-4,11,5
CN1CCN(S(=O)(=O)c2ccc3ccccc3c2)CC1,3,2,-6,25,9,-2,.,.
Cn1nc(-c2ccc(Cl)cc2)nc2c(=O)n(C)c(=O)nc1-2,80*,94*,-3,99*,12,4,100*,95*
SMILES,Smad3 FoxH1 inh,GALR2 blocker,S1P2 ag,S1P2 antag,Calb biofilm kill,GALR2 agonist,GALR2 ant conf,BLA inh counter
COc1cccc(-c2noc(C(C)n3nc(C)c([N+](=O)[O-])c3C)n2)c1 (configuration not stated),.,-4,-5,17,.,-3,.,.
CC(C)=CC[N+]1(C)CCCCC1,.,-1,.,.,.,-2,.,.
Cn1c(=O)c(NCCc2ccccc2)c2c3c(cccc31)C(=O)c1ccccc1-2,11,40*,-4,29,4,1,38*,42*
CN(Cc1ccccc1)c1ccc(C(=O)O)cc1[N+](=O)[O-],.,-6,.,.,.,-3,.,.
CCOC(=O)COc1ccccc1/C=C\[N+](=O)[O-],.,30*,.,.,.,-3,43*,30*
CCc1ccc2c(c1)/C(=C/C(=O)c1cccs1)C(=O)N2,-1,28*,-4,13,7,2,35*,22
CCn1c(CCC(=O)Nc2nc3c(s2)CCCC3)nc2cc(S(=O)(=O)N(C)C)ccc21,-10,10,-2,7,7,-1,.,.
